From PubChem BioAssay (Tox21)
Inconclusive results are not listed. Where a structure was tested more than once in an assay, its records may differ in their call. Active and inactive are the calls of the source. Unless noted, the call rests on the fitted dose curve; in most records, active means well fitted curve in the direction sought with a large enough effect in the repeat runs; inconclusive means weak or mixed curves; inactive means no such curve, though single readings can be large; an effect the other way counts as inactive or inconclusive.

Tests used:
[1] = A CellTox Green Cytotoxicity Assay to monitor cytotoxicity in HepG2 cells - 0 hour (AID 1224882); further: nearly all actives have a fitted effect of over 35% in size
Summary of the method: (§1)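 Fluorescent DNA-binding dye, 600 HepG2 cells/well, 5 h preincubation then compound in DMSO; same plates read at 0–40 h, 37 C.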

[2] = A CellTox Green Cytotoxicity Assay to monitor cytotoxicity in HepG2 cells - 32 hour (AID 1224883); further: nearly all actives have a fitted effect of over 50% in size; further: potency means the concentration at half of the fitted maximal effect
Summary of the method: as §1

[3] = A CellTox Green Cytotoxicity Assay to monitor cytotoxicity in HEK293 cells - 8 hour (AID 1224884); further: nearly all actives have a fitted effect of over 35% in size; further: potency means the concentration at half of the fitted maximal effect
Summary of the method: (§2)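 Homogeneous no-lysis format: HEK293 cell suspension mixed with CellTox Green reagent, seeded, incubated 5 h at 37 C/5% CO2, then dosed by pintool with compound in DMSO.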

[4] = qHTS RealTime-Glo MT Cell Viability Assay in HepG2 cells - 16 hour (AID 1224885); further: nearly all actives have a fitted effect of over 50% in size; further: potency means the concentration at half of the fitted maximal effect
Summary of the method: (§3)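 Cells + NanoLuc/prosubstrate dispensed (600 cells/well) → 5 h at 37 C/5% CO2 → compounds in DMSO transferred → 40 h incubation at 37 C, luminescence read at 0, 8, 16, 24, 32, 40 h.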

[5] = qHTS RealTime-Glo MT Cell Viability Assay in HEK293 cells - 24 hour (AID 1224886); further: nearly all actives have a fitted effect of over 50% in size; further: potency means the concentration at half of the fitted maximal effect
Summary of the method: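 Tox21 10K qHTS, HEK293, 600 cells/well, RealTime-Glo reagent co-dispensed with cells; 5 h preincubation, compound by pintool, 37 C, luminescence at 0–40 h.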

[6] = qHTS RealTime-Glo MT Cell Viability Assay in HEK293 cells - 8 hour (AID 1224887); further: nearly all actives have a fitted effect of over 50% in size; further: potency means the concentration at half of the fitted maximal effect
Summary of the method: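 Measured as luminescence from the same continuously cultured HEK293 wells at successive time points (0, 8, 16, 24, 32, 40 h) after compound addition. Reagent present from seeding; dosing at 5 h; incubation 37 C.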

[7] = A CellTox Green Cytotoxicity Assay to monitor cytotoxicity in HEK293 cells - 16 hour (AID 1224888); further: nearly all actives have a fitted effect of over 35% in size; further: potency means the concentration at half of the fitted maximal effect
Summary of the method: as §2

[8] = qHTS RealTime-Glo MT Cell Viability Assay in HepG2 cells - 0 hour (AID 1224889); further: nearly all actives have a fitted effect of over 50% in size; further: potency means the concentration at half of the fitted maximal effect
Summary of the method: as §3

[9] = A CellTox Green Cytotoxicity Assay to monitor cytotoxicity in HepG2 cells - 8 hour (AID 1224890); further: nearly all actives have a fitted effect of over 45% in size; further: potency means the concentration at half of the fitted maximal effect
Summary of the method: as §1

[10] = qHTS assay to identify small molecule antagonists of the estrogen receptor alpha (ER-alpha) signaling pathway using the BG1 cell line in the presence of 0.1 nM 17-beta-estradiol - cell viability counter screen (AID 1259241); further: nearly all actives have a fitted effect of over 40% in size; further: potency means the concentration at half of the fitted maximal effect
Summary of the method: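 VM7Luc4E2, 4,000 cells/well, phenol red-free medium + 10% charcoal-stripped FBS; 24 hr plating; cpd + 0.1 nM E2 final, 22 hr 37C/5% CO2; CellTiter-Fluor 30 min, fluorescence.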

[11] = target: Estrogen receptor (Homo sapiens) (UniProt P03372); test: qHTS assay to identify small molecule antagonists of the estrogen receptor alpha (ER-alpha) signaling pathway using the BG1 cell line in the presence of 0.1 nM 17-beta-estradiol (AID 1259244); further: nearly all actives have a fitted effect of over 50% in size; further: potency means the concentration at half of the fitted maximal effect
Summary of the method: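 Seeding of stripped-serum-adapted VM7Luc4E2 cells, 24 h attachment, compound transfer, then 0.1 nM final 17beta-estradiol; after 22 h incubation, ONE-Glo reagent and luminescence reading.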

[12] = qHTS assay to identify small molecule agonists of the sonic hedgehog signaling (Shh) pathway - cell viability counter screen (AID 1259366); further: nearly all actives have a fitted effect of over 50% in size; further: potency means the concentration at half of the fitted maximal effect
Summary of the method: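 Cytotoxicity counter screen run in the same wells as the Shh reporter assay. NIH/3T3 cells carrying a Gli1 response element–driven luciferase were treated with DMSO-dissolved compounds for 24hr, and live-cell protease activity was measured with CellTiter-Fluor.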

[13] = qHTS assay to identify small molecule agonists of the sonic hedgehog signaling (Shh) pathway (AID 1259368; calls by dose curve;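 further: NIH/3T3-derived 3T3Gli1-Luc cells carrying a stable Gli1-driven firefly luciferase reporter; series mostly up to about 92 µM; nearly all actives have a fitted effect of over 15% in size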)
Summary of the method: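 Stable NIH/3T3 Gli1-Luc reporter clone; 24 hr cpd exposure after a 4 hr settling period; luminescence endpoint.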

[14] = qHTS assay to identify small molecule antagonists of the androgen receptor (AR) signaling pathway using the MDA cell line in the presence of 0.5 nM R1881 - cell viability counter screen (AID 1259242); further: nearly all actives have a fitted effect of over 45% in size; further: potency means the concentration at half of the fitted maximal effect
Summary of the method: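 Human breast carcinoma MDA-kb2 cells, cultured without CO2, receive compounds alongside 0.5 nM (final) R1881 agonist. After 16 hr at 37C, viability is taken as live-cell protease signal.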

[15] = qHTS assay to identify small molecule phospholipidosis (PLD) inducers (AID 1259344; active means well fitted curve in the direction sought with a large enough effect; an effect the other way counts as inactive or inconclusive)
Summary of the method: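 After 4 h attachment on collagen I, HepG2 cells were dosed with compound alongside LipidTOX Red, kept 24 h at 37 C, fixed, and imaged for lamellar phospholipid pits.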

[16] = qHTS assay to identify small molecule HDAC inhibitors (AID 1259364); further: potency means the concentration at half of the fitted maximal effect;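 further: wild-type HCT-116 cells with endogenous class I/II HDAC activity; nearly all actives have a fitted effect of over 45% in size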
Summary of the method: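 After a 2 hr compound incubation (37C, 5% CO2), HCT-116 cells seeded at 1,500/well the day before received HDAC-Glo reagent; signal read as luminescence after 30 min at room temperature.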

[17] = qHTS assay to identify small molecule HDAC inhibitors - cell viability counter screen (AID 1259365); further: nearly all actives have a fitted effect of over 50% in size; further: potency means the concentration at half of the fitted maximal effect
Summary of the method: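 Luminescence from CellTiter-Glo, developed 30min at room temperature, reports viability of wild-type HCT-116 cells treated 2hr with compounds at 37 C and 5% CO2 after overnight plating.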

[18] = qHTS assay to identify small molecule antagonists of the sonic hedgehog signaling (Shh) pathway - cell viability counter screen (AID 1259367); further: nearly all actives have a fitted effect of over 55% in size; further: potency means the concentration at half of the fitted maximal effect
Summary of the method: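 Conditioned medium drove Shh signaling in 3T3 Gli1-Luc cells exposed to compounds at 37C and 5% CO2. Viability was determined from CellTiter-Fluor fluorescence, with reagent incubated 1 hr after 23 hr of treatment.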

[19] = qHTS assay to identify small molecule antagonists of the sonic hedgehog signaling (Shh) pathway (AID 1259369; calls by dose curve; further: nearly all actives have a fitted effect of over 45% in size; further: potency means the concentration at half of the fitted maximal effect)
Summary of the method: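 Gli1 transcriptional reporter (firefly Luc) in NIH/3T3 background, conditioned-medium activated. 24hr exposure, luminescence endpoint.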

[20] = target: Androgen receptor (Homo sapiens) (UniProt P10275); test: qHTS assay to identify small molecule antagonists of the androgen receptor (AR) signaling pathway using the MDA cell line in the presence of 0.5 nM R1881 (AID 1259243)
Summary of the method: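 Cells: MDA-kb2 (MMTV-luc). Stimulus: 0.5 nM R1881. Time: 16 hr, 37C, no CO2. Detection: ONE-Glo luminescence after 30 min at RT.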

Measured: Potency

Chain of Estrogen receptor (Homo sapiens) (P03372 whole entry, looked up): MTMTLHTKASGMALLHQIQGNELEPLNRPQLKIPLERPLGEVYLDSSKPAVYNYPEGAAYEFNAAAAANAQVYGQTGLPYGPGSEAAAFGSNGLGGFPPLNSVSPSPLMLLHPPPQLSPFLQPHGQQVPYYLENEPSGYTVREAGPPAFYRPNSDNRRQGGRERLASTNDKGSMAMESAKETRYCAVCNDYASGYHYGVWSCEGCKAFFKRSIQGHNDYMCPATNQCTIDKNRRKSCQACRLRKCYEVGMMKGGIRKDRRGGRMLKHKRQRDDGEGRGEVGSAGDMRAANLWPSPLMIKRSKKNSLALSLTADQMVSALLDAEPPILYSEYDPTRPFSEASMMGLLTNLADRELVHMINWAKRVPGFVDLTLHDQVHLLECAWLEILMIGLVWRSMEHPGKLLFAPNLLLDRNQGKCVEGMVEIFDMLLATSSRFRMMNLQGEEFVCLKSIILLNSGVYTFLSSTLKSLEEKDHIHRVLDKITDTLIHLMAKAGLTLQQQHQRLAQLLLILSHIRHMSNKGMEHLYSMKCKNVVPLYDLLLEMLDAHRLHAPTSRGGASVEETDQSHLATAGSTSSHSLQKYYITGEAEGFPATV
Chain of Androgen receptor (Homo sapiens) (P10275 whole entry, looked up): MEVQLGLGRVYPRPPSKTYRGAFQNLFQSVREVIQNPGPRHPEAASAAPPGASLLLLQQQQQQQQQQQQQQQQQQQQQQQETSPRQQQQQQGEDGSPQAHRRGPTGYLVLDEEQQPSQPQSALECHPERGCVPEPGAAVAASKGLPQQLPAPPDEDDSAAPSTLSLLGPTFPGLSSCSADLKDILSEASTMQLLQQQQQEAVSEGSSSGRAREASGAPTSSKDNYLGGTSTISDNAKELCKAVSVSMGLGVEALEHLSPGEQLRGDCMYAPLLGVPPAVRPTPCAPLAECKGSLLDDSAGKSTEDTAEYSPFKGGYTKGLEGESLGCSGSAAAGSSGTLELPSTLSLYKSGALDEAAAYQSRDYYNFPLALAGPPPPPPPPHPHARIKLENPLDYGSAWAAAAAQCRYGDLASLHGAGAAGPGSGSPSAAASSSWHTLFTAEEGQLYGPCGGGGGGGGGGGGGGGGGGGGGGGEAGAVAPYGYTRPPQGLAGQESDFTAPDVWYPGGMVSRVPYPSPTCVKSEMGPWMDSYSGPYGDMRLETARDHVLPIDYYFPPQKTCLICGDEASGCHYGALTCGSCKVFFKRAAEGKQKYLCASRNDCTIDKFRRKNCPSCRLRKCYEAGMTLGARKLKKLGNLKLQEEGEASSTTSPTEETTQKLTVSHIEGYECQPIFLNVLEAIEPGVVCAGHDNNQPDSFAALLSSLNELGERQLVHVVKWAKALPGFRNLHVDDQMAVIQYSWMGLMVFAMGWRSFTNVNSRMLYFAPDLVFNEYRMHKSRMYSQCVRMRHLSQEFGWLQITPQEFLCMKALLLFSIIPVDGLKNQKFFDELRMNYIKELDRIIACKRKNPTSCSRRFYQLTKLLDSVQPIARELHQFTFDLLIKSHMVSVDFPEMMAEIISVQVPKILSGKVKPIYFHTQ

O=C(c1ccc(O)cc1O)c1ccc(O)cc1O
not listed: [14] | [15] | [16] | [17] | [18] | [19] | [20]
inactive: all other assays above

CC[C@H](c1ccc(O)cc1)[C@@H](CC)c1ccc(O)cc1
active: [2] 43.6 µM | [5] 24.5 µM | [11] 48.6 µM
48.6 µM (active) and inactive: [18]
54.9 µM (active) and inactive: [9]
54.5 µM (active) and inactive: [12]
not listed: [13] | [19] | [20]
inactive: all other assays above

C[C@]12CCC(=O)C=C1CC[C@@H]1[C@@H]2[C@@H](O)C[C@@]2(C)[C@H]1CC[C@]2(O)C(=O)COC(=O)CCC(=O)O
active: [8] 3.38 µM
not listed: [9] | [13] | [15] | [19] | [20]
inactive: all other assays above

COc1cc(/C=C/C(=O)O[C@H]2CC[C@]34C[C@]35CC[C@]3(C)[C@@H]([C@H](C)CCC=C(C)C)CC[C@@]3(C)[C@@H]5CC[C@H]4C2(C)C)ccc1O
not listed: [11] | [20]
inactive: all other assays above

CCCCCOC(=O)CCCC
not listed: [14] | [15] | [20]
inactive: all other assays above

COc1cccc(N)c1
not listed: [11] | [13] | [15] | [17] | [20]
inactive: all other assays above

CCc1oc2ccccc2c1C(=O)c1cc(Br)c(O)c(Br)c1
not listed: [11] | [20]
inactive: all other assays above

C[n+]1ccn(Cc2ccccc2)c1
not listed: [11] | [15] | [20]
inactive: all other assays above

CCC(N)(CO)CO
not listed: [15] | [19] | [20]
inactive: all other assays above

COc1c(C)c2c(c(O)c1C/C=C(\C)CCC(=O)O)C(=O)OC2
not listed: [20]
inactive: all other assays above

O=C(O)c1ccc(Cl)c(Cl)c1
not listed: [15] | [20]
inactive: all other assays above

c1ccc(CSCc2ccccc2)cc1
active: [16] 24.3 µM
not listed: [11] | [13] | [15] | [17] | [19] | [20]
inactive: all other assays above

CCOC(=O)O[C@H](C)OC(=O)c1ccc2c(c1)cc(C(=O)NC1CCN(C(C)C)CC1)n2Cc1cc(-c2ccc(Cl)s2)on1
active: [2] 11.5 µM | [3] 51.3 µM | [4] 12.9 µM | [5] 11.5 µM | [6] 11.5 µM | [7] 45.8 µM | [9] 18.2 µM | [10] 64.1 µM | [14] 40.4 µM | [11] 64.1 µM | [17] 50.9 µM | [12] 12.8 µM | [18] 20.3 µM
inactive: [1] | [16] | [13]

CC(C)n1nc(-c2cc3cc(O)ccc3[nH]2)c2c(N)ncnc21
active: [2] 23.9 µM | [5] 0.301 µM | [11] 0.376 µM | [12] 0.841 µM | [18] 0.944 µM
not listed: [6] | [10] | [14] | [19] | [20]
inactive: all other assays above

CCC(Cl)C(Cl)C(Cl)CC(Cl)C(Cl)C(C)Cl (stereo not given)
not listed: [6] | [11] | [15] | [20]
inactive: all other assays above

CN(C)c1ccc(SC#N)cc1
active: [19] 48.6 µM
not listed: [8] | [15] | [17] | [18] | [20]
inactive: all other assays above

Clc1ccc2n[nH]nc2c1
not listed: [7] | [11] | [15] | [17] | [20]
inactive: all other assays above

ON=C1CCCC1
active: [5] 22.6 µM
not listed: [6] | [11] | [15] | [20]
inactive: all other assays above

CCCCCCCCCCCC[N+](C)(C)CCCCCCCCCCCC
active: [2] 7.76 µM | [3] 19.5 µM | [4] 8.71 µM | [5] 6.92 µM | [6] 17.4 µM | [7] 17.4 µM | [9] 19.5 µM | [10] 54.5 µM | [14] 27.3 µM | [11] 30.6 µM | [18] 27.3 µM
inactive: [1] | [16] | [13]

CCCCCCCCNC(C)C(O)c1ccc(SC(C)C)cc1 (stereo not given)
inactive: [1] | [15] | [16] | [13]
active: [2] 16.9 µM | [3] 21.3 µM | [4] 15.1 µM | [5] 9.52 µM | [6] 10.7 µM | [9] 21.3 µM | [14] 23.7 µM | [20] 23.7 µM | [11] 29.8 µM | [12] 16.8 µM | [19] 18.8 µM

CCCCN1C(=O)[C@@H]([C@H](O)C2CCCCC2)NC(=O)C12CCN(Cc1ccc(Oc3ccc(C(=O)O)cc3)cc1)CC2
not listed: [8] | [11] | [12] | [15] | [18] | [19] | [20]
inactive: all other assays above

Oc1cccc2cc3cccc(O)c3c(O)c12
not listed: [8] | [11] | [13] | [14] | [15] | [20]
inactive: all other assays above

CCCCCCCC/C=C/CCCCCCCC1=NCCN1CCO
inactive: [1] | [10] | [16] | [17] | [13]
active: [2] 13.8 µM | [3] 49 µM | [4] 24.5 µM | [5] 19.5 µM | [6] 43.6 µM | [7] 34.7 µM | [9] 49 µM | [19] 54.5 µM

Clc1ccc(C(Cn2ccnc2)OCc2ccc(Sc3ccccc3)cc2)c(Cl)c1 (stereo not given)
not listed: [7] | [15] | [19] | [20]
inactive: all other assays above

CCCCCCCCn1sc(Cl)c(Cl)c1=O
active: [2] 12.3 µM | [3] 2.45 µM | [4] 4.9 µM | [5] 3.89 µM | [6] 3.47 µM | [7] 1.95 µM | [9] 17.4 µM
inactive: [1] | [10] | [16] | [17] | [13]

CNC(=O)c1ccccc1
not listed: [7] | [15] | [20]
inactive: all other assays above

CCCCCCCC[P+](CCCCCCCC)(CCCCCCCC)CCCCCCCC
active: [2] 10.9 µM | [3] 10.9 µM | [4] 17.3 µM | [5] 1.73 µM | [6] 6.13 µM | [7] 10.9 µM | [9] 17.3 µM | [10] 21.6 µM | [14] 4.3 µM | [11] 0.43 µM | [12] 12.1 µM | [18] 17.1 µM
inactive: [1] | [16] | [13]
